SDO1 yeast rescue: sdo1-depleted yeast growth rescue | S. cerevisiae sdo1-depleted JHY4D growth rescue, OD600 30 h; hits give high values; pdr5 snq2 efflux-pump mutant strain | z-score at 10 µM | AID 817 | 140,000 tested, 0.21% active;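 active = z-score above 3 at both the 24 hr and the 30 hr optical density reads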;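 note: z-score against mean and SD of all compound wells on the same plate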
sEH act: soluble epoxide hydrolase (human) activation. P34913. purified human sEH enzymatic activity, activator screen. AID 717. activation, % at 2 µM. 91,000 tested, 0.04% active; in the data active = activation above about 37%
Target sequence (P34913 whole entry, looked up): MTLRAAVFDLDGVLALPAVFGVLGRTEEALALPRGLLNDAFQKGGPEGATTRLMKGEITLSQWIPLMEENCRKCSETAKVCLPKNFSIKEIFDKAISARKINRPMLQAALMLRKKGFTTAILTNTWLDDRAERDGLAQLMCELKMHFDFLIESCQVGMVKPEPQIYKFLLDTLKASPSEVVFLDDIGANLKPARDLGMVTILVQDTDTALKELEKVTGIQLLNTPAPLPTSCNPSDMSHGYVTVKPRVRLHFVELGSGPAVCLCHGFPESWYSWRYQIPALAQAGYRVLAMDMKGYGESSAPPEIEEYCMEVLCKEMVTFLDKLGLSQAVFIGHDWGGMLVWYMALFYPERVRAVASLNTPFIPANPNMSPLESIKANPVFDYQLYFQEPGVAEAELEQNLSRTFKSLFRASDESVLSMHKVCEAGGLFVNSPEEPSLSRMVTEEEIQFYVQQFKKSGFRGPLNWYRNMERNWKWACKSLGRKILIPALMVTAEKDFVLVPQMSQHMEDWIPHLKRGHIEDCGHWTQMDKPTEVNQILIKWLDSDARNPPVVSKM
sEH inh: soluble epoxide hydrolase (human) inhibition. recombinant human sEH enzymatic activity assay. 91,000 tested, 0.34% active. P34913. inhibition, % at 2 µM; in the data active = inhibition above about 80%
Measles CPE: protection of cells from measles virus | Measles virus-infected cells, CPE protection, absorbance | protection (pct of control), % at 4 µM | 140,000 tested, 1.5% active | AID 841; in the data active = protection mostly above about 24%, no sharp cut-off; inactive = mostly below about 26%
The depositor's hits bear a star; / = not tested or not shown. Hits are enriched below; roughly 1.9% of the tested compounds scored in any of these assays.

SMILES	SDO1 yeast rescue	sEH act	sEH inh	Measles CPE
CCCc1oc(C(=O)O)cc1CN1CCCC1	0.21	-3	4	2
CC(C)NC(=O)C(Sc1ccccc1)c1ccccc1 (configuration not stated)	0.12	7	-6	30*
COc1cccc(C(=O)Nc2ccc(F)cc2F)c1	0.64	-1	1	45*
Cc1ccc(C2OC34CCCCCC3C(C#N)(C(=N)O4)C2(C#N)C#N)cc1 (configuration not stated)	0.07	/	/	52*
Cn1nc(-c2ccc(C(=O)Nc3cccc(Cl)c3)cc2)c2ccccc2c1=O	-1.1	-20	18	38*
O=C(CSc1nnnn1-c1cccc2ccccc12)N1CCOCC1	0.14	14	-10	36*
CCN(CC)c1ccc(Nc2nc(N3CCOCC3)c3ccccc3n2)cc1	-0.8	-15	15	6
CCOC(=O)c1cnn(-c2ccc(Cl)cc2)c1C1CCN(C(=O)OC(C)(C)C)CC1	-0.82	0	-3	5
O=C(CCCC(=O)N(CC(=O)NC1CCCC1)C1CCCC1)Nc1ccccn1	0.58	4	-4	70*
Oc1ccc(/C=N/NC(=S)NCc2ccco2)cc1	-0.72	2	-2	41*
NC(=O)C1(N2CCCCC2)CCN(C(=O)CSc2nc3ccccc3[nH]2)CC1	1.2	-4	6	41*
C=C(C)COc1ccc(-c2[nH]ncc2Oc2cccc(OC)c2)c(O)c1	-2.2	0	3	6
COc1cc(CN2CCCC(C)C2)cc([N+](=O)[O-])c1O (configuration not stated)	-0.85	9	-7	6
COCCn1c(COc2ccccc2)nnc1SCC(N)=O	/	-9	6	/
CN1c2ccccc2C(C)(C)C12CC(c1cccc(S(=O)(=O)N3CCCC3)c1)=NO2 (configuration not stated)	0.31	/	/	54*
COc1ccc(-n2nnnc2/C=C\Nc2ccccc2C(=O)c2ccccc2)cc1	-0.46	0	3	31*
CCCC(=O)Nc1cccc(NC(=O)c2ccccc2Br)c1	-0.81	0	2	22
O=C(c1ccc(-n2cnnn2)cc1)N1CCOCC1	-0.34	-1	0	6
Cc1ccc(CC(=O)Nc2ccc(F)c([N+](=O)[O-])c2)cc1	-1.2	/	/	35*
O=C(CSc1nc2ccccc2c(=O)n1Cc1ccco1)N1CCN(c2ccccc2)CC1	-1.4	6	-4	45*
Cc1cc(C)nc(N2CCC(C(=O)NCC3CCCCC3)CC2)n1	0.22	-40	40	33*
Brc1ccc(-c2nn3c(-c4ccccn4)nnc3s2)o1	0.12	-3	3	6
Cc1ccc(C2=NN(CC(=O)NCc3ccco3)C(=O)CC2)cc1	0.72	/	/	18
COC(=O)CC1C(=O)NCCN1C(=O)CSc1nnc(Nc2ccc(OC)cc2)s1 (configuration not stated)	0.18	4	-6	5
O=C(CN1CCOCC1)Nc1ccccc1Cl	0.12	13	-14	60*
SMILES	SDO1 yeast rescue	sEH act	sEH inh	Measles CPE
Cc1ccc(N2C(=O)CC(Sc3nc4ccccc4o3)C2=O)cc1Cl (configuration not stated)	-1.5	1	-2	5
COc1ccc(-n2c(C)n[nH]c2=O)cc1	-0.42	-5	6	68*
CCN(CC)c1ccc(NC(=O)c2ccccc2)cc1S(=O)(=O)Nc1ccccc1OC	-0.79	/	/	45*
O=C(CSc1nc(-c2ccco2)cc(C(F)(F)F)n1)N1CCN(c2ccc(Cl)cc2)CC1	-0.94	6	-1	70*
Cc1ccc(C)c(Cn2nnc3c(=O)[nH]c(C4CCCN(C(=O)C5CCC5)C4)nc32)c1 (configuration not stated)	-0.02	6	-5	2
Cc1ccc2cc(C)c3nnc(SCC(=O)c4cccs4)n3c2c1C	-0.44	/	/	7
C#CCOCCOCCOCCNc1nc(N2CCN(C(=O)[C@H]([C@@H](C)CC)n3cc(CCC(=O)O)nn3)CC2)nc(N2CCN(C(=O)[C@H](C)n3cc(CCCN=C(N)N)nn3)CC2)n1	0.48	/	/	5
Cc1csc2ncc(C(=O)N3c4ccccc4CC3C)c(=O)n12 (configuration not stated)	-0.76	/	/	14
O=C(CSc1nc2ccc(Cl)cc2[nH]1)NCCc1ccccc1	-0.49	/	/	29*
O=C(NCc1nc2ccccc2[nH]1)c1ccco1	0.3	-2	6	19
Cc1ccc(NC(=O)CCC(=O)OCC(=O)c2ccc(Oc3ccc([N+](=O)[O-])cc3)cc2)cc1C	-0.14	-3	2	2
N#CCSc1nnc(COc2ccc3ccccc3c2)o1	-1.2	5	-6	46*
O=C(CCC1CCCCC1)NNC(=O)NC12CC3CC(CC(C3)C1)C2	-0.93	-84	84*	5
COc1cccc(C(C(=O)Nc2ccc(F)cc2)N(C(=O)Cn2nnc3ccccc32)C2CC2)c1 (configuration not stated)	0	-6	8	6
CC(C)NC(=S)NC(=O)/C=C/c1ccc(F)cc1	-0.11	/	/	36*
CC(=O)N1CCCc2cc(S(=O)(=O)N3CCc4ccccc4C3)ccc21	-0.67	/	/	6
Cc1ccc(C)c(N(CC(N)=O)S(C)(=O)=O)c1	0.43	-4	4	50*
CC(C)[C@H](NC(=O)Nc1cccc(Br)c1)C(=O)O	0.14	/	/	28
CC(CCc1ccccc1)NC(=O)C1CCCN(c2nnc(-n3cccc3)s2)C1 (configuration not stated)	-0.22	-25	25	35*
N#CC(C(=O)NC1CCCCC1)=C1CCCCCC1	0.67	/	/	34*
O=C(N/N=C/c1cccs1)c1cccc(NC(=O)c2ccccc2Cl)c1	-1	/	/	5
O=C(CCc1ccccc1)Nc1cc(Cl)ccc1O	-1	0	1	36*
O=[N+]([O-])c1c(Nc2ccccc2)ccc2nonc12	0.37	4	-2	28*
CCn1cc([N+](=O)[O-])c(C(=O)N2N=C(c3ccccc3)CC2c2ccc([N+](=O)[O-])cc2)n1 (configuration not stated)	-0.08	/	/	27*
Cc1cc(C(=O)OCC(=O)NC(=O)NC(C)(C)C)c(C)o1	1.1	-3	4	2
SMILES	SDO1 yeast rescue	sEH act	sEH inh	Measles CPE
O=C(Nc1ccc(Cl)cc1)N1CCC(c2nc(-c3cccs3)no2)CC1	-2.2	/	/	10
CCCCn1c(SCc2nc3ccccc3s2)nc2cc(S(N)(=O)=O)ccc21	0.74	3	-4	40*
COc1ccc(-c2nc3n(n2)C(=O)CC(c2ccco2)S3)cc1 (configuration not stated)	-0.29	/	/	5
COCCNC(=O)C1(C)C=CC2(CCCCC2)N1C(=O)c1ccccc1 (configuration not stated)	-0.09	/	/	22*
CC(C)(C)c1ccc(C(=O)N2CCC(C(=O)NCCC3=CCCCC3)CC2)cc1	0	-85	86*	5
O=C(NC1CC2CCC(C1)N2C(=O)NC1CCCCC1)NC12CC3CC(CC(C3)C1)C2 (configuration not stated)	0.9	/	/	5
O=C(O)Cn1cc(C(=O)c2ccco2)c2ccccc21	1.2	/	/	13
Cc1cccc(NC(=O)C2CC(=O)N/C(=N/N=C/c3ccco3)S2)c1 (configuration not stated)	0.22	/	/	30*
CN(C)c1cc[n+](CC(=O)Nc2cc(C(F)(F)F)ccc2Cl)cc1	1.2	26	-26	64*

Screens deposited in PubChem by several laboratories.
